Screens from PubChem.
Only some compounds are listed: those with a hit (about 15% of all), similar ones and a draw of the others.
VP16 counter = inhibits Gal4-VP16 luciferase reporter, ROR gamma counter-screen. Drosophila S2 Gal4-VP16 UAS-luciferase, luminescence, 20 h. Potency, µM (top dose mostly 53.6 µM), for inactives: at the top dose activity, negative = inhibition, usual class: inhibitors. 310,000 compounds, 3.5% hits. AID 2546;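 note: Gal4-VP16 expression switched on by copper sulfate through the metallothionein promoter; nearly all actives have a fitted effect of over 50% in size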
TDP1 cell CPT = DT40-hTDP1 cell growth loss with CPT; chicken DT40 Tdp1-/-;hTDP1 cells + 20 nM CPT, ATP luminescence, 48 h; 420,000 compounds, 12% hits; Potency, µM (top dose mostly 46.2 µM), inactives show at the top dose activity change, negative = growth inhibition, actives largely listed as inhibitors; note: nearly all actives have a fitted effect of over 55% in size
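Chicken DT40 Tdp1-/- cells complemented with human TDP1, 400 cells/well, exposed to compounds plus 20 nM camptothecin for at least 48 h at 37 C; viability read as ATP content by CellTiter-Glo luminescence.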
ELG1 repair inh = ELG1-dependent DNA repair inhibition; 330,000 compounds, 2.3% hits; Potency, µM (highest dose often 46.1 µM), for inactives: at the highest dose activity change, negative = inhibition, hits mostly inhibitors; AID 504467; HEK293T ELG1-luciferase reporter, luminescence, 16 h; DNA damage induced by 5-fluorouridine; note: nearly all actives have a fitted effect of over 55% in size
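5-Fluorouridine DNA damage + compound/DMSO, 2,000 cells/well, 16 h, 37 °C/5% CO2. ONE-Glo, 30 min RT, luminescence. Readout = decrease in reporter signal.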
TDP1 cell noCPT = qHTS for Inhibitors of human tyrosyl-DNA phosphodiesterase 1 (TDP1): qHTS in cells in absence of CPT; Potency, µM (top dose mostly 46.2 µM), without a hit: at the top dose activity change, negative = growth inhibition, hits mostly inhibitors; DT40 Tdp1-/- hTDP1 cells, no CPT, ATP luminescence, 48 h; 420,000 compounds, 15% hits; note: nearly all actives have a fitted effect of over 55% in size
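A cellular qHTS used chicken DT40 cells lacking endogenous Tdp1 but carrying stably transfected human TDP1. Compounds were applied without camptothecin, and cell growth kinetics were judged by ATP-dependent luminescence after ≥48 hr.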
RORg inh = inhibitors of mouse ROR gamma transcriptional activity. 310,000 compounds, 5.4% hits. Potency, µM (doses to about 53.6 µM), inactives show at the top dose activity change, negative = inhibition, actives largely listed as inhibitors. P51450. AID 2551. Drosophila S2 Gal4-RORgamma UAS-luciferase reporter, 20 h; note: nearly all actives have a fitted effect of over 60% in size
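Schneider cells (Drosophila), stable Gal4 DBD–ROR gamma + UAS-luc; 1 hr cmpd preincubation; Cu2+ induction 700 uM final; 20 hr ambient; luminescence.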
12-LOX inh = blocks human arachidonate 12S-lipoxygenase | Potency, µM (top dose mostly 108 µM), inactives show at the highest dose activity change, negative = inhibition, most hits filed as inhibitors | purified 12hLO, xylenol orange hydroperoxide absorbance | 580,000 compounds, 1.1% hits | P18054 | AID 1671190
Target sequence (P18054 whole entry, looked up): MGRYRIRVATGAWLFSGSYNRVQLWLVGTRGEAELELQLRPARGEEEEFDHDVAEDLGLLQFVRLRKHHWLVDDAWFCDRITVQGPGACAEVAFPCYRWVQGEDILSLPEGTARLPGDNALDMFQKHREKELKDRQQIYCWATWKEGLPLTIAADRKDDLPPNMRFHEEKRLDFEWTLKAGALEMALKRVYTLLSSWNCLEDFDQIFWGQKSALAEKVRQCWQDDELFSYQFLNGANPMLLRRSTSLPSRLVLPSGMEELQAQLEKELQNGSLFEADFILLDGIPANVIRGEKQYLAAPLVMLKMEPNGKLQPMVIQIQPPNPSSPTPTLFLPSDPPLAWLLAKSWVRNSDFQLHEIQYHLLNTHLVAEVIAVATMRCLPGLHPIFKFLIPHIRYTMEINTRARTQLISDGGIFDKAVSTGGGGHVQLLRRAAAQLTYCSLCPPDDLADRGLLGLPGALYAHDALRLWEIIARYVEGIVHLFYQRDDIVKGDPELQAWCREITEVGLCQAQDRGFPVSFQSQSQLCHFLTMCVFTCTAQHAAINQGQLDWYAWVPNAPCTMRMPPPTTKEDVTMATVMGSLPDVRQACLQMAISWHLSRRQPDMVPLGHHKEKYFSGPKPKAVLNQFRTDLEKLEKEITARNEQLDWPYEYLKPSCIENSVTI
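Purified human 12hLO (150 nM final) in 25 mM Hepes, 0.01% Triton X-100, pH 7.0 was preincubated 15 min at room temperature with compound. Then 40 uM arachidonic acid was added, 30 min. Hydroperoxide was read by Fe-XO absorbance ratio 573/405 nm.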
* marks the source's active call; other numbers are inactive results; ? = inconclusive; nt = not tested or not shown; [ ] = another dose, or the depositor's remark. Calls come from the whole dose curve; as a rule, active = well fitted curve in the direction sought with a large enough effect; inconclusive = small, poorly fitted or top-dose-only effect, or another doubt; inactive = no such curve, though single readings can be large; an effect the other way counts as inactive or inconclusive. % is set by controls: 0 for no effect and ±100 for the full control effect; potency is the fitted concentration of half-maximal effect.

SMILES	VP16 counter	TDP1 cell CPT	ELG1 repair inh	TDP1 cell noCPT	RORg inh	12-LOX inh
N#CC(C(=O)NCc1ccccc1)c1nc2ccccc2nc1N1CCCC1 (centres undefined)	-13%	?	8%	?	-4%	0%
CC(=O)Nc1ccc(Nc2nc(-c3c(C)nc4ccccn34)cs2)cc1	nt	1µM*	nt	0.82µM*	nt	?
CC(=O)Nc1ccc(CN2CCn3c(nn(-c4ccc(Cl)cc4)c3=O)C2)cc1	nt	nt	nt	nt	nt	1%[6.33 µM]
CCOc1cccc(C(=O)NC(=S)Nc2ccc(N3CCCC3)cc2)c1	6.3µM*	-23%	0%	?	2.2µM*	?
Cc1ccccc1-c1cc(C(=O)NCc2ccco2)nn1CC1CC(c2cccc([N+](=O)[O-])c2)=NO1 (centres undefined)	nt	16µM*	?	?	nt	?
S=C(NC1CCCCC1)c1ccccc1	nt	nt	nt	nt	nt	32µM*
COc1ccc(NC(=O)C2CCN(S(=O)(=O)c3ccc4c(c3)NC(=O)C(C)S4)CC2)cc1 (centres undefined)	?	?	?	?	?	0%
NC(=S)N/N=C/c1ccc2c(c1)OCCO2	?	0%	?	-15%	11µM*	?
O=C(c1ccccn1)N1CCCC2(CNc3ccccc3[S+](=O)([O-])N2)C1 (centres undefined)	nt	nt	nt	nt	nt	21%
COc1ccc(NC(=O)CN(Cc2ccccc2)Cc2ccccc2)cc1S(N)(=O)=O	-5%	-20%	2%	-15%	?	4%
COc1cccc(CNC(=O)Nc2ccc3c(c2)N(C)C(=O)c2ccccc2S3)c1	nt	23µM*	nt	?	nt	-18%
Cc1oc(-c2cccs2)nc1CC(=O)N(Cc1ccc(C(F)(F)F)cc1)C1CC1	nt	nt	nt	nt	nt	-8%
C/C(=N\OC(=O)c1ccc(F)cc1F)c1ccc(F)cc1F	nt	nt	nt	nt	nt	-3%
CN(C)S(=O)(=O)c1cccc(NC(=S)Nc2ccc(Cl)cc2Cl)c1	?	?	?	16µM*	20µM*	0%
O=C(Nc1nc2ccccc2[nH]1)c1ccc(F)cc1	5.6µM*	-29%	?	?	2.8µM*	5%
CC1CCN(S(=O)(=O)c2ccc(-c3nc(C#N)c(NCCCN4CCOCC4)o3)cc2)CC1	nt	nt	nt	nt	nt	10%
O=C(NC1CC1)C1=C[C@H](c2ccc(Br)cc2)C[C@H](OCc2ccc(CO)cc2)O1	10%	23µM*	-7%	15µM*	22%	-9%
COc1cccc(N2C(N)=NC(N)=NC2(C)C)c1	-2%	5.2µM*	7%	1µM*	-9%	20%
O=C(O)C[C@@H]1CCN(C(=O)C2CCC2)C[C@@H]1CCN1CCC(n2c(=O)[nH]c3ccccc32)CC1	nt	nt	nt	nt	nt	18%
CCCC1CCC(c2ccc(-c3ccc(OC(F)F)c(F)c3)cc2)CC1 (centres undefined)	nt	nt	nt	nt	nt	4%
CC1=CC(C)(C)NC(=S)N1c1ccc2ccccc2c1	6.3µM*	?	-6%	?	3.5µM*	?
O=C(NCc1ccc(Cl)cc1)c1cnc2sc(N3CCCC3)nn2c1=O	nt	?	nt	?	nt	-14%
O=C(Nc1nc2c(s1)CN(Cc1ccccc1)CC2)C1CCCC1	27%	?	?	?	10%	65%
COc1ccc(N2C(=O)Cc3cc(OC)c(OC)cc3C2c2ccc(F)cc2)cc1 (centres undefined)	nt	23µM*	nt	?	nt	-14%
Cc1ccc(NC(=O)C2CC(=O)N(Cc3ccccc3)C2)cc1S(=O)(=O)N1CCCCCC1 (centres undefined)	-5%	29µM*	?	?	?	-7%
SMILES	VP16 counter	TDP1 cell CPT	ELG1 repair inh	TDP1 cell noCPT	RORg inh	12-LOX inh
Cc1ccc(S(=O)(=O)N(C)C)cc1C(=O)OC(C)C(=O)c1ccccc1 (centres undefined)	nt	nt	nt	nt	nt	37%
CCCOc1ccc(F)cc1-c1cc(C(=O)NCc2ccco2)[nH]n1	nt	?	nt	?	nt	-15%
CCOc1ccc(-c2ccc(SCc3ccccn3)nn2)cc1	25%	?	5%	23µM*	?	-7%
CCOC(=O)C1CCN(C(=O)c2cc3ccc4ccc(C)[nH]c4c3n2)CC1	nt	18µM*	nt	21µM*	nt	-9%
O=C(CCCCCNC(=O)c1ccccc1)N/N=C/c1ccc(O)cc1O	-15%	-19%	8%	-30%	-21%	0%
O=C(c1cc(S(=O)(=O)N2CCOCC2)ccc1F)N(CCc1ccccc1)Cc1ccccc1	nt	?	-18%	23µM*	nt	-20%
Cc1cccc(OCCNc2cc(N3CCN(C)CC3)ccc2[N+](=O)[O-])c1	0%	?	-6%	23µM*	-21%[10 µM]	12%
CO/N=C/c1ccc(C(=O)Oc2ccc(Cl)cc2C)cc1	nt	nt	nt	nt	nt	-5%
Cc1ccsc1/C=N/n1c(C2CCCCC2)n[nH]c1=S	3.2µM*	-11%	5%	-35%	2.5µM*	?
CCOC(=O)CC1(CC)Oc2ccccc2N1S(=O)(=O)c1ccc(C)cc1 (centres undefined)	nt	23µM*	nt	?	nt	-2%
Cc1occc1C(=O)N/N=C/C=C\c1ccccc1[N+](=O)[O-]	?	?	?	-28%	?	0%
CCN(CC)S(=O)(=O)c1cc(C(=O)Nc2ccc(Cl)cn2)ccc1C	-18%	?	?	16µM*	-8%	0%
COCCN(Cc1ccccc1)C(=O)c1cc(S(=O)(=O)N2CCCCCC2)ccc1OC	nt	?	-5%	?	nt	11%
Cc1cc(C)c(NC(=O)/C(=C/c2ccccc2)c2ccccc2)c(C)c1	?	23µM*	10%	21µM*	-6%[10 µM]	-19%
CS(=O)(=O)c1ccc(CN2CCCC(c3ccccc3)C2)cc1 (centres undefined)	nt	nt	nt	nt	nt	23%
CC1Sc2ccc(S(=O)(=O)N3CCC(C(=O)Nc4ccc(Cl)cc4)CC3)cc2NC1=O (centres undefined)	?	21µM*	4.6µM*	9.2µM*	?	0%
O=C(Nc1ccc2[nH]c(=O)[nH]c2c1)c1nn(-c2ccccc2Cl)c2c1CCCC2	nt	nt	nt	nt	nt	-3%
O=c1c2ccccc2nc(SCCN2CCCCC2)n1CCc1ccccc1	7%	?	4%	21µM*	1%	2%
